Experimental findings from PubChem BioAssay (EPA / NIEHS) are described below.

By AC50 is commonly meant the concentration giving half of the maximal activity seen.

Results filed as inconclusive are left out. Active and inactive are the calls of the source. Rule for the calls: active = hit-call score of the fitted dose curve at least 0.9, where 1 is the maximum; inconclusive = response in the unintended direction; inactive = score below 0.9.

The experiment in a line: ACEA_ER_AUC_viability: ACEA Biosciences xCELLigence Real-Time Cell Analysis on Estrogen Receptor Agonism for Viability (AID 2283782).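 Note: hit means loss of impedance signal meaning reduced cell growth or viability.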 In outline:
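Read-out: real-time electrical impedance (RT-CES) area under curve, loss of signal taken as reduced viability, normalized to DMSO baseline. T-47D cells, charcoal-stripped serum medium, compounds up to 100 uM final, continuous exposure, 80 h.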
In the case of `CC(C)c1ccc2ncccc2c1`, the compound was classed as inactive.

On to `C=C(C)C1CC=C(C)C(OC(C)=O)C1` (stereo not given), for which the AC50 was 81.5 µM (active).

As to `CC(C)CCCCCOC(=O)CS`, the compound was called inactive.

`CN1CCN(C)CC1`: the outcome was inactive.

Turning to `CCCC/C=C/C=C\C=O`, the AC50 was 88.9 µM (active).

Consider `C=CC(=O)OCCCCCCOC(=O)C=C`, for which the AC50 was 85.3 µM (active).

Turning to `CC1(C)C(=O)N(CO)C(=O)N1CO`, the call was inactive.

For the compound `Clc1cc(Cl)c(Cl)c(Cl)c1Cl`, the compound was classed as inactive.

Consider `Cc1ccc2c(c1)CCCN2`, for which the compound was called inactive.

For the compound `CCCCOC(=O)C(C)CC` (stereo not given), the outcome was inactive.

As for `CC1CCC(C(C)(C)S)C(=O)C1` (stereo not given), the compound was classed as inactive.

In the case of `CC1CCC(=O)C1=O` (stereo not given), the half-maximal activity concentration (AC50) was 10.3 µM (active).

With `Clc1cccnc1`, the compound was classed as inactive.

In the case of `CC(C)(CO)COC(=O)C(C)(C)CO`, the compound was classed as inactive.

With `CC(=O)OC1CCCCC1`, the AC50 is 40.3 µM (active).

As for `C=C(C)OC(C)=O`, the call was inactive.

As to `C=CC(C)(O)CC/C=C(\C)CC` (stereo not given), the AC50 is 50 µM (active).

For the compound `C=CC(=O)OCCCCCCCC(C)C`, the compound was called inactive.

As for `Nc1ccc(O)c([N+](=O)[O-])c1`, the AC50 was 85.7 µM (active).

Consider `c1ccc2sc(SSN3CCOCC3)nc2c1`, for which the AC50 was 84.8 µM (active).

For the compound `CC(C)=CCl`, the result was inactive.

In the case of `CCOC(=O)CC(=O)c1ccccc1`, the AC50 was 50 µM (active).

`COCC(=O)O`: the outcome was inactive.

`O=C(C=Cc1ccccc1)OCCc1ccccc1`: the AC50 was 58 µM (active).

For `CCC(C)N` (stereo not given), the concentration at half-maximal activity (AC50) was 74.5 µM (active).

As to `CCC(C)C(=O)OC` (stereo not given), the outcome was inactive.

For `CC(C)(O)Cc1ccccc1`, the AC50 is 27.5 µM (active).

In the case of `CC(C)c1cccc(C(C)C)c1N`, the result was inactive.

Take `CC1=CP(=O)(c2ccccc2)CC1` (stereo not given): the call was inactive.

In the case of `N=C1C=CC(=C(c2ccc(N)cc2)c2ccc(N)cc2)C=C1`, the AC50 was 34.5 µM (active).
